Source: PubChem BioAssay (NCATS)
Results filed as inconclusive are left out. Activity calls are given as the source filed them. Calls come from the whole dose curve; as a rule, active = well fitted inhibition curve with a large enough effect; inconclusive = small, poorly fitted or top-dose-only effect; inactive = flat fitted curve, though single readings scatter.

tested on: CP191; assay: qHTS profiling for inhibitors of Plasmodium falciparum proliferation (AID 504749); note: nearly all actives have a fitted effect of over 60% in size;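 for activity, negative = inhibition: 0% = DMSO vehicle and full inhibition = artemisinin control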; conditions: P. falciparum in erythrocytes, SYBR Green DNA, 72 h; series mostly up to 28.7 µM; activity, negative = inhibition: at the top concentration
In short: (§1)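 Parasite proliferation within erythrocytes, 72 h exposure. Endpoint: SYBR Green I fluorescence after overnight lysis at room temperature. Controls: 0.29 uM artemisinin, DMSO.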
Potency is the fitted concentration of half-maximal effect.

Row | Compound | activity, negative = inhibition | Potency
1 | CCCCCCCCCCCCCCCCOP(=O)([O-])OCC[N+](C)(C)C | -1.49% (inactive) | –
2 | O=C1OC(c2ccc(O)cc2)(c2ccc(O)cc2)c2ccccc21 | -26.5% (inactive) | –
3 | Oc1ccc(Cl)cc1Sc1cc(Cl)ccc1O | -18% (inactive) | –
4 | CN(C(=O)CN(CCO)CC(=O)N(C)C(C)(C)Cc1ccccc1)C(C)(C)Cc1ccccc1 | -21.2% [at 12.8 µM] (inactive) | –
5 | CO/N=C1\CN(c2nc3c(cc2F)c(=O)c(C(=O)O)cn3C2CC2)CC1CN (stereo not given) | – | 8.91 µM (active)
6 | c1ccc(CNCCNCc2ccccc2)cc1 | -13.4% (inactive) | –
7 | c1ccc(OCc2ccc(CCCN3CCOCC3)cc2)cc1 | -21% (inactive) | –
8 | NC(CS)C(=O)O (stereo not given) | – | 10 µM (active)
9 | N[C@H](Cc1c[nH]c2ccccc12)C(=O)O | 0.0424% (inactive) | –
10 | c1ccc(-c2ccc(C(c3ccccc3)n3ccnc3)cc2)cc1 (stereo not given) | – | 11.2 µM (active)
11 | CN1CCN(CCCN2c3ccccc3Sc3ccc(S(=O)(=O)N(C)C)cc32)CC1 | – | 3.98 µM (active)
12 | CCCCCCCCCCOCC(O)CN (stereo not given) | -1.65% (inactive) | –
13 | CCN1CCCC1=O | -7.43% (inactive) | –
14 | C[C@@H]1CN(CCCn2c3ccccc3c3ccccc32)C[C@H](C)N1 | – | 7.08 µM (active)
15 | Cc1cccc(C)c1NC(=O)CN1CCN(CCCC(c2ccc(F)cc2)c2ccc(F)cc2)CC1 | -24.6% [at 12.8 µM] (inactive) | –
16 | CCN1CCC[C@H]1CNC(=O)c1c(OC)ccc(Br)c1OC | -8.9% (inactive) | –
17 | Cc1ccc(O)c2ncccc12 | -28.2% (inactive) | –

tested on: CP192; assay: as above; conditions: P. falciparum in erythrocytes, SYBR Green DNA, 72 h; series mostly up to 28.7 µM; activity, negative = inhibition: at the top concentration
In short: as §1

Row | Compound | activity, negative = inhibition | Potency
18 | CC(=O)N/N=C/c1ccc([N+](=O)[O-])o1 | -3.9% (inactive) | –
19 | CCCCCCCCCCCCCCCCOP(=O)([O-])OCC[N+](C)(C)C | 0.711% (inactive) | –
20 | Oc1ccc(Cl)cc1Sc1cc(Cl)ccc1O | -13.6% (inactive) | –
21 | CN(C(=O)CN(CCO)CC(=O)N(C)C(C)(C)Cc1ccccc1)C(C)(C)Cc1ccccc1 | 0.0081% [at 12.8 µM] (inactive) | –
22 | CCCOC(C(=O)OC1CCN(C)CC1)(c1ccccc1)c1ccccc1 | -17% (inactive) | –
23 | c1ccc(CNCCNCc2ccccc2)cc1 | -15.8% (inactive) | –
24 | c1ccc(OCc2ccc(CCCN3CCOCC3)cc2)cc1 | -3.89% (inactive) | –
25 | C=C(CC)C(=O)c1ccc(OCC(=O)O)c(Cl)c1Cl | -26.1% (inactive) | –
26 | NC(CS)C(=O)O (stereo not given) | -8.7% (inactive) | –
27 | N[C@H](Cc1c[nH]c2ccccc12)C(=O)O | -0.761% (inactive) | –
28 | c1ccc(-c2ccc(C(c3ccccc3)n3ccnc3)cc2)cc1 (stereo not given) | – | 10.7 µM (active)
29 | CC(C)NC[C@@H](O)COc1cccc2ccccc12 | -39.7% (inactive) | –
30 | CCOC(=O)/C=C(C)/C=C/C=C(C)/C=C/c1c(C)cc(OC)c(C)c1C | -1.16% (inactive) | –
31 | CN(C)C(=S)SC(=S)N(C)C | – | 7.57 µM (active)
32 | CN1CCN(CCCN2c3ccccc3Sc3ccc(S(=O)(=O)N(C)C)cc32)CC1 | -28.4% [at 12.8 µM] (inactive) | –
33 | CCOC(=O)COc1ccc2c(C)c(CCN(CC)CC)c(=O)oc2c1Cl | -0.148% (inactive) | –
34 | CCN1CCCC1=O | 1.08% (inactive) | –
35 | C[C@@H]1CN(CCCn2c3ccccc3c3ccccc32)C[C@H](C)N1 | -16.9% (inactive) | –
36 | Cc1cccc(C)c1NC(=O)CN1CCN(CCCC(c2ccc(F)cc2)c2ccc(F)cc2)CC1 | -3.25% [at 12.8 µM] (inactive) | –
37 | Cc1ccc(C(=O)C(C)CN2CCCCC2)cc1 (stereo not given) | 0.794% (inactive) | –
38 | O=C1OCCN1/N=C/c1ccc([N+](=O)[O-])o1 | -18.2% (inactive) | –
39 | CN(C)CC/C=C1\c2ccccc2Sc2ccc(Cl)cc21 | -9.03% (inactive) | –
40 | CCN1CCC[C@H]1CNC(=O)c1c(OC)ccc(Br)c1OC | -6.16% (inactive) | –
41 | CCCCCCCCCCCCCCNCCO | -2.38% (inactive) | –
42 | Cc1ccc(O)c2ncccc12 | 5.03% (inactive) | –

tested on: CP194; assay: as above; conditions: P. falciparum in erythrocytes, SYBR Green DNA, 72 h; series mostly up to 28.7 µM; activity, negative = inhibition: at the top concentration
In short: as §1

Row | Compound | activity, negative = inhibition
43 | CC(=O)N/N=C/c1ccc([N+](=O)[O-])o1 | -10.2% (inactive)
44 | CCCCCCCCCCCCCCCCOP(=O)([O-])OCC[N+](C)(C)C | -0.428% (inactive)
45 | O=C1OC(c2ccc(O)cc2)(c2ccc(O)cc2)c2ccccc21 | 5.29% (inactive)
46 | c1ccc(OCc2ccc(CCCN3CCOCC3)cc2)cc1 | -10.8% (inactive)
47 | N[C@H](Cc1c[nH]c2ccccc12)C(=O)O | 1.23% (inactive)
48 | CCOC(=O)/C=C(C)/C=C/C=C(C)/C=C/c1c(C)cc(OC)c(C)c1C | -5.58% (inactive)
49 | CN1CCN(CCCN2c3ccccc3Sc3ccc(S(=O)(=O)N(C)C)cc32)CC1 | -14.5% [at 12.8 µM] (inactive)
50 | CCOC(=O)COc1ccc2c(C)c(CCN(CC)CC)c(=O)oc2c1Cl | 12.4% (inactive)
51 | CCN1CCCC1=O | 0.293% (inactive)
52 | Cc1ccc(C(=O)C(C)CN2CCCCC2)cc1 (stereo not given) | -10% (inactive)
53 | O=C1OCCN1/N=C/c1ccc([N+](=O)[O-])o1 | -17% (inactive)
54 | CCN1CCC[C@H]1CNC(=O)c1c(OC)ccc(Br)c1OC | -8.76% (inactive)
55 | CCCCCCCCCCCCCCNCCO | -11.6% (inactive)

tested on: CP201; assay: as above; conditions: P. falciparum in erythrocytes, SYBR Green DNA, 72 h; series mostly up to 28.7 µM; activity, negative = inhibition: at the top concentration
In short: as §1

Row | Compound | activity, negative = inhibition
56 | CC(=O)N/N=C/c1ccc([N+](=O)[O-])o1 | -6.56% (inactive)
57 | CCCCCCCCCCCCCCCCOP(=O)([O-])OCC[N+](C)(C)C | -0.18% (inactive)
58 | O=C1OC(c2ccc(O)cc2)(c2ccc(O)cc2)c2ccccc21 | 0.244% (inactive)
59 | Oc1ccc(Cl)cc1Sc1cc(Cl)ccc1O | -11.3% (inactive)
60 | CN(C(=O)CN(CCO)CC(=O)N(C)C(C)(C)Cc1ccccc1)C(C)(C)Cc1ccccc1 | -4.99% [at 12.8 µM] (inactive)
61 | CCCOC(C(=O)OC1CCN(C)CC1)(c1ccccc1)c1ccccc1 | -10.3% (inactive)
62 | c1ccc(CNCCNCc2ccccc2)cc1 | -8.82% (inactive)
63 | c1ccc(OCc2ccc(CCCN3CCOCC3)cc2)cc1 | -8.44% (inactive)
64 | C=C(CC)C(=O)c1ccc(OCC(=O)O)c(Cl)c1Cl | -10.7% (inactive)
65 | NC(CS)C(=O)O (stereo not given) | -4.26% (inactive)
66 | N[C@H](Cc1c[nH]c2ccccc12)C(=O)O | 1.29% (inactive)
67 | CC(C)NC[C@@H](O)COc1cccc2ccccc12 | -13.2% (inactive)
68 | CCOC(=O)/C=C(C)/C=C/C=C(C)/C=C/c1c(C)cc(OC)c(C)c1C | -4.83% (inactive)
69 | O=C(CCCN1CCC(O)(c2ccc(Br)cc2)CC1)c1ccc(F)cc1 | -18.9% [at 12.8 µM] (inactive)
70 | CN1CCN(CCCN2c3ccccc3Sc3ccc(S(=O)(=O)N(C)C)cc32)CC1 | -4.54% [at 12.8 µM] (inactive)
71 | CCOC(=O)COc1ccc2c(C)c(CCN(CC)CC)c(=O)oc2c1Cl | -6.73% (inactive)
72 | OC(CCN1CCCCC1)(c1ccccc1)c1ccccc1 | -22.4% (inactive)
73 | CCCCCCCCCCOCC(O)CN (stereo not given) | -11.1% (inactive)
74 | CCN1CCCC1=O | -1.62% (inactive)
75 | Cc1cccc(C)c1NC(=O)CN1CCN(CCCC(c2ccc(F)cc2)c2ccc(F)cc2)CC1 | -0.847% [at 12.8 µM] (inactive)
76 | Cc1ccc(C(=O)C(C)CN2CCCCC2)cc1 (stereo not given) | -4.68% (inactive)
77 | CN(C)CC/C=C1\c2ccccc2Sc2ccc(Cl)cc21 | -11.9% (inactive)
78 | CCN1CCC[C@H]1CNC(=O)c1c(OC)ccc(Br)c1OC | -8.67% (inactive)
79 | CCCCCCCCCCCCCCNCCO | -0.278% (inactive)
80 | Cc1ccc(O)c2ncccc12 | -0.655% (inactive)
